Measurements taken from ChEMBL document CHEMBL1961873, “Compounds: GSK PKIS; Assays: Nanosyn kinase panel” (2012).

Assays:
[1] = biological target: T1, Aurora kinase A (Homo sapiens) (UniProt O14965); conditions: at 1 µM;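 note: values are mean percent inhibition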
T1 sequence (whole entry): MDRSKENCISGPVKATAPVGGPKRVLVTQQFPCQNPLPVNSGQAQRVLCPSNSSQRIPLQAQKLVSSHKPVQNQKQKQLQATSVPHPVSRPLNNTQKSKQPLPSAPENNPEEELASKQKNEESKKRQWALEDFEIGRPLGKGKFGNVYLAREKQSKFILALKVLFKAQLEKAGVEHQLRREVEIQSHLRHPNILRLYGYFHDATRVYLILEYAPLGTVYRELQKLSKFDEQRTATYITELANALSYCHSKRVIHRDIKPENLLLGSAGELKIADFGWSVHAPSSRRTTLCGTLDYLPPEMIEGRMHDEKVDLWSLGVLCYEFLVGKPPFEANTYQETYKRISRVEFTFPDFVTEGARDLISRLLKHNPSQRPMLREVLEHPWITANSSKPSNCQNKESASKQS

[2] = biological target: Aurora kinase B (Homo sapiens) (UniProt Q96GD4); conditions: at 0.1 µM
Aurora kinase B (Homo sapiens), sequence (Q96GD4 whole entry): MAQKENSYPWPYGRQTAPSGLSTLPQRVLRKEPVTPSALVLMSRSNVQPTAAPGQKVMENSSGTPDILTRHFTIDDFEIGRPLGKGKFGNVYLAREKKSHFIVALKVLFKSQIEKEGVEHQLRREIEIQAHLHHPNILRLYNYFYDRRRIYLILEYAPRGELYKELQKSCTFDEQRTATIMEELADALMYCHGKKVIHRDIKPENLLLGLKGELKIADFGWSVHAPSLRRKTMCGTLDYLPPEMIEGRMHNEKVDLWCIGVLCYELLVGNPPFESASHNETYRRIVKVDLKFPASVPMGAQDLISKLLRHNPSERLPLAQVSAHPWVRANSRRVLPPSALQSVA

[3] = biological target: Aurora kinase B (Homo sapiens) (UniProt Q96GD4); conditions: at 1 µM
[4] = biological target: T2, Aurora kinase C (Homo sapiens) (UniProt Q9UQB9); conditions: at 0.1 µM
T2 sequence (whole entry): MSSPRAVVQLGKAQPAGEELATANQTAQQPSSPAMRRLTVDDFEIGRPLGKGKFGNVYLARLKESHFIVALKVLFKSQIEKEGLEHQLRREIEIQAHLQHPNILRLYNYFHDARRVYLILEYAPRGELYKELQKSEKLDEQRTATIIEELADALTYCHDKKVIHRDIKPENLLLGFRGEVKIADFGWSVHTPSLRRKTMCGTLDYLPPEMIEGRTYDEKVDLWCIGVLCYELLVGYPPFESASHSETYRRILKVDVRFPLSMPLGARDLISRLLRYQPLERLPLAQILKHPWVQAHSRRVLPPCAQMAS

[5] = biological target: T2, Aurora kinase C (Homo sapiens); conditions: at 1 µM
[6] = biological target: Serine/threonine-protein kinase 10 (Homo sapiens) (UniProt O94804); conditions: at 0.1 µM
Serine/threonine-protein kinase 10 (Homo sapiens), sequence (O94804 whole entry, looked up): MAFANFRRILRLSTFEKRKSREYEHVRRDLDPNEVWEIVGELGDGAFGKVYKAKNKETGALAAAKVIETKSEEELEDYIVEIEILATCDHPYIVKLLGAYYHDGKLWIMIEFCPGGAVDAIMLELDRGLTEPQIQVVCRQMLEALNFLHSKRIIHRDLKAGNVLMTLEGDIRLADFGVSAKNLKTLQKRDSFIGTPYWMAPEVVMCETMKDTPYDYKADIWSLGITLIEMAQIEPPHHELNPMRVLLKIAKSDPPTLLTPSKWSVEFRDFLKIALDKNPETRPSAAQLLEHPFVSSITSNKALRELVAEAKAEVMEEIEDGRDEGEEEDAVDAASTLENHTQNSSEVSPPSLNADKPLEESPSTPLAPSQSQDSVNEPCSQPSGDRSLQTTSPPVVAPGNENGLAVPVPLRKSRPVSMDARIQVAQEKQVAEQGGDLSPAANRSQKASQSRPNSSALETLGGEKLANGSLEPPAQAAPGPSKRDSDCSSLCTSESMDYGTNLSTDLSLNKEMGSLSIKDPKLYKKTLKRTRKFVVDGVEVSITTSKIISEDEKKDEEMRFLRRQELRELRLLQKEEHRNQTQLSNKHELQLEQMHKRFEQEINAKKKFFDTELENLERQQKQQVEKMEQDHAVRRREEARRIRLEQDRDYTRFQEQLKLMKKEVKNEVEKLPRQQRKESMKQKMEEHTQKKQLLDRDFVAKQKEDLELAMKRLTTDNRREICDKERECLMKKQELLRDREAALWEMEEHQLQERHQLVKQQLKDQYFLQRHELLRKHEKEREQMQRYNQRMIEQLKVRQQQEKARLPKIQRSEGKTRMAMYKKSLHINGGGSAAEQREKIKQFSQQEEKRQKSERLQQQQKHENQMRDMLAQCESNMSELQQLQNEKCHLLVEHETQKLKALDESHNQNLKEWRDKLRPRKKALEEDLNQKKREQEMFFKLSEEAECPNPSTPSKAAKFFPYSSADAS

[7] = biological target: Serine/threonine-protein kinase 10 (Homo sapiens) (UniProt O94804); conditions: at 1 µM
[8] = biological target: T3, Mitogen-activated protein kinase kinase kinase kinase 2 (Homo sapiens) (UniProt Q12851); conditions: at 0.1 µM
T3 sequence (whole entry): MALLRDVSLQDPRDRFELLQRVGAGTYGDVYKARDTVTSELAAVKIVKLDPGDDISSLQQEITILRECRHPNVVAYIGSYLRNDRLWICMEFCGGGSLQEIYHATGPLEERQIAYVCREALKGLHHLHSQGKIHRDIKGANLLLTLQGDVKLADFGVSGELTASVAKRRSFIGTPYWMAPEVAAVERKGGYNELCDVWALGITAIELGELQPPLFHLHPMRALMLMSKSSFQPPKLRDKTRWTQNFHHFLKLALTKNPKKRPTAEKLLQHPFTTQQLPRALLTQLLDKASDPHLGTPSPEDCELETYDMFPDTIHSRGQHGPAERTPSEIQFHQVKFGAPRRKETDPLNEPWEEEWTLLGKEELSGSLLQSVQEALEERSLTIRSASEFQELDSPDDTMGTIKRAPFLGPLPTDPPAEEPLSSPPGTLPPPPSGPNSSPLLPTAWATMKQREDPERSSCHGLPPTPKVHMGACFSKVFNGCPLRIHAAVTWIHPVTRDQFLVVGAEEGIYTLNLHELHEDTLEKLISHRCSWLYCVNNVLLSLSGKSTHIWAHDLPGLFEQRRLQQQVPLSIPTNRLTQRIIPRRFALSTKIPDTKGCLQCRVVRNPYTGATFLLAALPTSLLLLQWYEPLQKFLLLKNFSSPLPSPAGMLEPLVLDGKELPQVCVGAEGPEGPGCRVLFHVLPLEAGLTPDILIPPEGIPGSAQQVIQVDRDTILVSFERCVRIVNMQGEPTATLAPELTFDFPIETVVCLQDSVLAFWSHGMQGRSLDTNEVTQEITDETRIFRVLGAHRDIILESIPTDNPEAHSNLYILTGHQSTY

[9] = biological target: T3, Mitogen-activated protein kinase kinase kinase kinase 2 (Homo sapiens); conditions: at 1 µM
[10] = biological target: Mitogen-activated protein kinase kinase kinase kinase 4 (Homo sapiens) (UniProt O95819); conditions: at 0.1 µM
Mitogen-activated protein kinase kinase kinase kinase 4 (Homo sapiens), sequence (O95819 2-1239 limits assumed): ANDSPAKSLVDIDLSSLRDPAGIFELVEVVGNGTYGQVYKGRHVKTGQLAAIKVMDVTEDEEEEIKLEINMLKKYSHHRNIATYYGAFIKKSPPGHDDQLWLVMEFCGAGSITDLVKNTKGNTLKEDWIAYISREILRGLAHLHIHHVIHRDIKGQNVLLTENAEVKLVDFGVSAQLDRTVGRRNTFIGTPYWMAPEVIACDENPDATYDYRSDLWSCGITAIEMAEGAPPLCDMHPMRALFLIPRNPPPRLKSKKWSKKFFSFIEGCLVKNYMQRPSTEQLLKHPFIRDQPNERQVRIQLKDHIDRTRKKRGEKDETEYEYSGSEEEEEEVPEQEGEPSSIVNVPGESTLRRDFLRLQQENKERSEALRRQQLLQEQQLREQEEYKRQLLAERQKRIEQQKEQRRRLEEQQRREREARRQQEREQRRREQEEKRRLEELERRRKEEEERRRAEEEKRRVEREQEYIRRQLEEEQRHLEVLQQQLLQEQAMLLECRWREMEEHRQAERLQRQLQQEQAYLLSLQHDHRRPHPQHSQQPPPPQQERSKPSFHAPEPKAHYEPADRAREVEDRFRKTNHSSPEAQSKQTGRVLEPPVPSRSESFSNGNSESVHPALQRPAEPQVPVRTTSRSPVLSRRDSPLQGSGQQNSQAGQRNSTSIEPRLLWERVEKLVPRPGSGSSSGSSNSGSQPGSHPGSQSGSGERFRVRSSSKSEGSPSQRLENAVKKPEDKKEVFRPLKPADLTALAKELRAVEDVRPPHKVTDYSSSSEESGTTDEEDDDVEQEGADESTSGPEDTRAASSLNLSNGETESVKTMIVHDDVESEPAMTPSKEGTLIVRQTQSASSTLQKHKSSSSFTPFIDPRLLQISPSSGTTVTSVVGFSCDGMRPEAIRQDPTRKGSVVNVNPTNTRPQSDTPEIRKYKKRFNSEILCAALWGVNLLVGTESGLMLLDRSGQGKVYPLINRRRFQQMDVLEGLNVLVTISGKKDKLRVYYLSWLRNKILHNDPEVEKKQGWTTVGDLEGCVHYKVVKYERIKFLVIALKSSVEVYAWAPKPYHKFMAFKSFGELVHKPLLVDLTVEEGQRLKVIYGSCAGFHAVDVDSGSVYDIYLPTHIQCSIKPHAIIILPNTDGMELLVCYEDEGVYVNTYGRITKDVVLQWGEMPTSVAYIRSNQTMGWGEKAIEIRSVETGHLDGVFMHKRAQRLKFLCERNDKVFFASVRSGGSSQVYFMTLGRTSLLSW

Compound | inhibition [1] [%] | inhibition [2] [%] | inhibition [3] [%] | inhibition [4] [%] | inhibition [5] [%] | inhibition [6] [%] | inhibition [7] [%] | inhibition [8] [%] | inhibition [9] [%] | inhibition [10] [%]
COc1cc2ncnc(Nc3ccc4c(cnn4Cc4ccccc4)c3)c2cc1OC | 7.82 | 3.48 | 15 | 1.9 | 23.7 | 0.29 | 14.2 | 1.57 | 1.51 | 8.32
Cc1cc(-c2ccccn2)cc(C)c1/C=C/c1cncc(-c2nn[nH]n2)c1 | 5.71 | 2.09 | 7.42 | 4.2 | 19.6 | 6.35 | 13.7 | -1.16 | 3.53 | 2.48
CN(C)C(=O)O[C@H]1CN[C@H](C#Cc2cc3ncnc(Nc4ccc(OCc5cccc(F)c5)c(Cl)c4)c3s2)C1 | 9.61 | 3.92 | 7.39 | 2.15 | 8.8 | 4.18 | 8.61 | 0.82 | 2.78 | 3.45
Cc1nc(-c2ccccc2)n2nc(NCCCN3CCOCC3)ncc12 | 5.63 | 1.82 | 8.37 | 1.43 | 12.1 | 4.62 | 7.49 | 2.45 | 2.48 | 1.62
O=C1Nc2ccc(-c3cccnc3)cc2C1=Cc1cc(Br)c(O)c(Br)c1 | 88.3 | 4.87 | 16 | 2.6 | 31.7 | 3.55 | 3.51 | 1.24 | 2.93 | 69.3
NS(=O)(=O)c1ccc(NC=C2C(=O)Nc3ccc4ncsc4c32)cc1 | 90.4 | 29.9 | 69.6 | 28.4 | 92.2 | 6.33 | 26.9 | 27.2 | 66.5 | 69.4
C[C@@H](Oc1cc(-n2cnc3ccc(OCC4CCN(C)CC4)cc32)sc1C(N)=O)c1ccccc1C(F)(F)F | -0.47 | -2.46 | 2.14 | -1.94 | 0.8 | 64.5 | 90.5 | 1.86 | 12.1 | -0.3
COc1cccc(-n2nc(C)c3c(N/N=C(\C)c4ccncc4)ncnc32)c1 | 0.79 | 2.73 | 3.95 | 0.6 | 4.15 | 0.54 | 3.61 | -0.39 | 0.32 | 1.37
OCc1ccc(-c2nc(-c3ccccn3)c(-c3ccc4c(c3)OCO4)[nH]2)cc1 | 11 | 6.24 | 11.7 | 3.67 | 12.5 | 6.01 | 4.97 | 1.15 | 2.87 | 5.21
Nc1nccc(C#Cc2cncnc2Nc2ccc(OCc3cccc(F)c3)c(Cl)c2)n1 | 15.2 | 5.2 | 13.2 | 3.04 | 10.1 | 5.76 | 11.4 | 1.38 | -0.42 | 6.33
COc1cc2ncn(-c3cc(OCc4ccccc4S(C)(=O)=O)c(C#N)s3)c2cc1OC | 77.2 | 28.2 | 73.6 | 17.7 | 93.8 | 35.5 | 71.7 | 8.65 | 41.3 | 57.5
Cc1ccc2c(-c3ccnc(Nc4ccc5c(c4)OCCO5)n3)c(-c3ccc(C(F)(F)F)cc3)nn2n1 | 0.25 | -0.46 | -2.36 | 0.45 | 1.78 | 3.03 | 5.81 | 1.07 | 2.41 | 0.41
Nc1nccc(-c2c(-c3ccc(F)cc3)nn3cc(C(F)(F)F)ccc23)n1 | 1.39 | 1.38 | 0.7 | 1.04 | 0.73 | -0.92 | 3.24 | 2.23 | 1.52 | -0.02
CS(=O)(=O)Nc1cccc(-c2ccc3c(NC(=O)C4CC4)n[nH]c3c2)c1 | 12.4 | 1.84 | 3.58 | 1.43 | 15.6 | 3.13 | 10.2 | 1.94 | 2.98 | 2.8
Cc1cc(O)cc(C)c1/C=C/c1cncc(C(=O)N(C)C)c1 | 13.3 | 7.28 | 14.7 | 3.08 | 2.63 | 3.87 | 7.88 | 2.39 | 6.67 | 6.12
O=C(Nc1ccc(Oc2ccc3[nH]c(NC(=O)c4ccco4)nc3c2)cc1)Nc1cc(C(F)(F)F)ccc1F | 15.1 | 5.43 | 38.8 | 8.04 | 82.4 | 35.6 | 76.7 | 2.98 | 28.9 | 0.47
c1ccc(Cc2nc3ccc(Nc4ncnc5ccccc45)cc3[nH]2)cc1 | 11.6 | 5.89 | 11 | 4.08 | 7.02 | 4.04 | 8.14 | 0.75 | 6.22 | 4.28

Compound | inhibition [1] [%] | inhibition [2] [%] | inhibition [3] [%] | inhibition [4] [%] | inhibition [5] [%] | inhibition [6] [%] | inhibition [7] [%] | inhibition [8] [%] | inhibition [9] [%] | inhibition [10] [%]
NS(=O)(=O)c1ccc(Nc2cc(-c3cccc(O)c3)n[nH]2)cc1 | 17.2 | 9.52 | 19.4 | 7.83 | 19.6 | 6.23 | 8.5 | 2.13 | 10.7 | 7.82
CCCN1CCCC(c2ccc(Nc3nc(Nc4cc(F)ccc4C(N)=O)c4cc[nH]c4n3)c(OC)c2)C1 (stereo not given) | 7.44 | -0.78 | 3.45 | -0.09 | 5.81 | 7.27 | 24.8 | 9.87 | 48.9 | 38.3
CN(C)c1cc2c(Nc3ccc4c(cnn4Cc4ccccc4)c3)ncnc2cn1 | 12.8 | -0.85 | 8.49 | 2.76 | 27.6 | 6.27 | 13.9 | 0.85 | 0.49 | 2.93
O=S(=O)(CCOCc1ccc(-c2ccc3ncnc(Nc4ccc(OCc5cccc(F)c5)c(Cl)c4)c3c2)o1)c1ccccc1 | 2.01 | 2.69 | 7.69 | -0.03 | 5.99 | 2.38 | 5.21 | 0.66 | 3.12 | 6.19
N#Cc1cccc(Nc2nccc(-c3cnn4ncccc34)n2)c1 | 74.5 | 19.3 | 64 | 18.5 | 96.7 | 5.05 | 15.8 | 11 | 45.8 | 19.3
CN1CCN(C(=O)c2ccc(NC(=O)Nc3ccc(N(C)c4ccnc(Nc5ccc(CS(C)(=O)=O)cc5)n4)cc3)cc2)CC1 | 85.9 | 68.5 | 72.8 | 88.4 | 95.3 | 26.3 | 67.7 | 4.67 | 32.7 | 13
COC(=O)c1cncc(/C=C/c2c(C)cc(O)cc2C)c1 | 8.18 | 2.38 | 9.6 | 2.3 | -1.31 | 5.36 | 26.2 | 0.34 | 4.75 | 3.73
c1ccc(Nc2ncc(-c3ccccc3)o2)cc1 | 15.2 | 3.84 | 10.3 | 0.81 | 16 | 3.84 | 9.44 | 1.03 | 5.7 | 5.9
Cc1ccc(C(=O)NC2CC2)cc1-c1ccc2[nH]ncc2c1 | -1.72 | -2.69 | -0.44 | -3.29 | 0.5 | -0.03 | -1.42 | -1.74 | 5.05 | -2.51
COc1ccc(-c2nn3ncccc3c2-c2ccnc(Nc3cccc(C(F)(F)F)c3)n2)cc1 | 5.62 | 1.05 | 5.57 | 1.98 | 5.91 | 6.76 | 12.3 | 2.11 | 1.6 | 3.02
NS(=O)(=O)c1ccc(N/N=C2\C(=O)Nc3ccc(Cl)cc32)cc1 | 26.8 | 3.68 | 6.25 | 1.97 | 5.64 | 6.82 | 6.74 | 0.49 | 3.26 | 25.7
NC(=O)c1sc(-n2cnc3ccccc32)cc1OCc1ccccc1Br | 4.39 | 4.16 | 9.94 | 1.83 | 8.84 | 17.4 | 60.6 | 2.47 | 8.46 | 4.11
NS(=O)(=O)c1ccc(-c2cc3ccncc3cc2OCc2ccccc2)cc1 | 7.25 | 2.9 | 4.42 | -0.1 | -6.92 | 3.53 | 9.35 | -0.94 | 2.03 | 5.89
NS(=O)(=O)c1cccc(-c2cc3ccncc3cc2OCc2ccccc2)c1 | 16.9 | 7.33 | 17.9 | 8.37 | 12.4 | 8.31 | 10.8 | 3.01 | 10.2 | 7.44
FC(F)(F)c1ccc(-c2nn3ncccc3c2-c2ccnc(Nc3ccc4c(c3)OCCO4)n2)cc1 | 29.2 | 7.15 | 11.2 | 4.98 | 12.1 | 10.5 | 30.1 | 6.41 | 6.88 | 3.6
O=C1Nc2ccccc2/C1=C/Nc1ccc2[nH]c(=O)[nH]c2c1 | 52 | 10.8 | 44.7 | 9.06 | 81.9 | 8.73 | 17 | 1.3 | 15.2 | 25.3
